Values joined by “and” are separate entries in the source; they are usually repeats but may differ in a detail not shown here. Equal values may be shown once. Records with an inconclusive call do not appear. Where a structure was tested more than once in an assay, its records may differ in their call. Active and inactive are the calls of the source. Unless noted, calls come from the whole dose curve; as a rule, active = well fitted curve in the direction sought with a large enough effect in the repeat runs; inconclusive = weak or mixed curves; inactive = no such curve, though single readings can be large; an effect the other way counts as inactive or inconclusive.
How the values were obtained:
[1] = qHTS assay to test for compound auto fluorescence at 535 nm (green) in HEK293 cells (AID 720680)
[2] = qHTS assay to test for compound auto fluorescence at 460 nm (blue) in HEK293 cell free culture (AID 720681)
How it was run: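 Test compounds were pinned into cell-free culture medium (DMEM with 10% FBS) and fluorescence was read directly at Ex/Em 405/460 nm. Signals were expressed as fluorescence equivalents of triamterene, with DMSO vehicle as control.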

[3] = qHTS assay to test for compound auto fluorescence at 535 nm (green) in HEK293 cell free culture (AID 720682)
How it was run: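 Intrinsic compound fluorescence is measured in culture medium containing 10% FBS, with excitation at 485 nm and detection at 535 nm, referenced to fluorescein.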

[4] = qHTS assay to test for compound auto fluorescence at 590 nm (red) in HEK293 cell free culture (AID 720683)
How it was run: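 Tox21 10K library compounds were pinned into cell-free DMEM with 10% FBS and fluorescence was read at excitation 540 nm. Activity is expressed as Rose Bengal sodium equivalency.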

[5] = qHTS assay to test for compound auto fluorescence at 590 nm (red) in HepG2 cell free culture (AID 720684)
How it was run: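 Measured in medium alone (MEM containing 10% FBS) following pintool addition of compound; emission at 590 nm with 540 nm excitation, referenced to Rose Bengal sodium.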

[6] = qHTS assay to test for compound auto fluorescence at 460 nm (blue) in HepG2 cell free culture (AID 720685)
How it was run: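 Compound (23 nL) or DMSO pinned into cell-free MEM with 10% FBS; blue fluorescence read at 405/460 nm excitation/emission, expressed as auto-fluorescence equivalency to triamterene.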

[7] = qHTS assay to test for compound auto fluorescence at 535 nm (green) in HepG2 cell free culture (AID 720686)
[8] = qHTS assay to test for compound auto fluorescence at 460 nm (blue) in HepG2 cells (AID 720687)
How it was run: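 Cells (2,000/well in MEM with 10% FBS) attached overnight at 37 C, then were exposed to compound or DMSO for 1 hr at 37 C, 5% CO2. Fluorescence read at Ex/Em 405/460 nm, expressed as triamterene-equivalent signal.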

[9] = target: Glucocorticoid receptor (Homo sapiens) (UniProt P04150); experiment: qHTS assay to identify small molecule agonists of the glucocorticoid receptor (GR) signaling pathway (AID 720691; active = well fitted activation curve with a large enough effect in the signal ratio in the repeat runs, not every such curve was filed as active; the % refers to the signal ratio)
How it was run: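 qHTS in GR-bla HeLa cells: 4 h settling at 37 C/5% CO2, 18 h compound incubation at 37 C, 2 h LiveBLAzer B/G FRET substrate at room temperature, fluorescence intensity measured.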

[10] = target: Glucocorticoid receptor (Homo sapiens) (UniProt P04150); experiment: qHTS assay to identify small molecule antagonists of the glucocorticoid receptor (GR) signaling pathway (AID 720692; active = well fitted inhibition curve with a large enough effect in the signal ratio in the repeat runs, not every such curve was filed as active; the % refers to the signal ratio; note: potency is the fitted concentration of half-maximal effect)
How it was run: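 Inhibition of glucocorticoid signalling is measured in HeLa cells with a GRE-controlled beta-lactamase reporter; cells are co-treated with compound and 5 nM dexamethasone (final) for 18 h before FRET substrate readout.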

[11] = qHTS assay to identify small molecule antagonists of the glucocorticoid receptor (GR) signaling pathway - cell viability counter screen (AID 720693); note: nearly all actives have a fitted effect of over 55% in size
[12] = qHTS assay for identifying genotoxic compounds that show differential cytotoxicity against isogenic chicken DT40 cell lines with known DNA damage response pathways - wild type cell line (AID 743012); note: nearly all actives have a fitted effect of over 60% in size; note: potency is the fitted concentration of half-maximal effect
How it was run: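 First, wild type DT40 cells were plated at 300 per well and equilibrated about 0.5 h at 37 C/5% CO2. Next, compounds in DMSO were added and exposure lasted 40 h. Finally, CellTiter-Glo was added for 30 min at room temperature and luminescence recorded.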

[13] = qHTS assay for identifying genotoxic compounds that show differential cytotoxicity against isogenic chicken DT40 cell lines with known DNA damage response pathways - Rev3 mutant cell line (AID 743014); note: nearly all actives have a fitted effect of over 55% in size; note: potency is the fitted concentration of half-maximal effect
[14] = qHTS assay for identifying genotoxic compounds that show differential cytotoxicity against isogenic chicken DT40 cell lines with known DNA damage response pathways - Rad54/Ku70 mutant cell line (AID 743015); note: nearly all actives have a fitted effect of over 60% in size; note: potency is the fitted concentration of half-maximal effect
[15] = qHTS assay to identify small molecule antagonists of the androgen receptor (AR) signaling pathway - cell viability counter screen (AID 743033; note: nearly all actives have a fitted effect of over 45% in size)
[16] = qHTS assay to identify small molecule antagonists of the androgen receptor (AR) signaling pathway using the MDA cell line - cell viability counter screen (AID 743041; note: nearly all actives have a fitted effect of over 45% in size)
How it was run: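 Viability counter screen run alongside the AR antagonist reporter: cells seeded 5 h before compound, R1881 added, 16 h incubation at 37C without CO2, fluorescent CellTiter-Fluor signal quantified.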

[17] = target: Androgen receptor (Homo sapiens) (UniProt P10275); experiment: qHTS assay to identify small molecule antagonists of the androgen receptor (AR) signaling pathway (AID 743035; active = well fitted inhibition curve with a large enough effect in the signal ratio in the repeat runs, not every such curve was filed as active; the % refers to the signal ratio)
How it was run: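 Beta-lactamase FRET read (2 h RT incubation with LiveBLAzer B/G) following 16 h of compound plus R1881 treatment of AR-UAS-bla HEK293 cells, which had been pre-incubated 4 h at 37C.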

[18] = target: Androgen receptor (Homo sapiens) (UniProt P10275); experiment: qHTS assay to identify small molecule agonists of the androgen receptor (AR) signaling pathway (AID 743036; active = well fitted activation curve with a large enough effect in the signal ratio in the repeat runs, with a control signal flat, not every such curve was filed as active; the % refers to the signal ratio)
How it was run: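 Agonist activity was scored by beta-lactamase reporter fluorescence in stably transfected HEK293 cells exposed to compounds for 16 h at 37C and 5% CO2. Substrate loading took 2 h at room temperature.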

[19] = target: Androgen receptor (Homo sapiens) (UniProt P10275); experiment: qHTS assay to identify small molecule antagonists of the androgen receptor (AR) signaling pathway using the MDA cell line (AID 743042; note: nearly all actives have a fitted effect of over 55% in size)
How it was run: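 MDA-kb2 cells (human breast carcinoma, stably carrying an MMTV-luciferase reporter responsive to AR and GR) were plated at 3,000 cells/well and preincubated 5 hr at 37C, then given compound plus R1881 agonist for 16 h. ONE-Glo luminescence was read.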

Measured: Potency

Sequence of Glucocorticoid receptor (Homo sapiens) (P04150 whole entry, looked up): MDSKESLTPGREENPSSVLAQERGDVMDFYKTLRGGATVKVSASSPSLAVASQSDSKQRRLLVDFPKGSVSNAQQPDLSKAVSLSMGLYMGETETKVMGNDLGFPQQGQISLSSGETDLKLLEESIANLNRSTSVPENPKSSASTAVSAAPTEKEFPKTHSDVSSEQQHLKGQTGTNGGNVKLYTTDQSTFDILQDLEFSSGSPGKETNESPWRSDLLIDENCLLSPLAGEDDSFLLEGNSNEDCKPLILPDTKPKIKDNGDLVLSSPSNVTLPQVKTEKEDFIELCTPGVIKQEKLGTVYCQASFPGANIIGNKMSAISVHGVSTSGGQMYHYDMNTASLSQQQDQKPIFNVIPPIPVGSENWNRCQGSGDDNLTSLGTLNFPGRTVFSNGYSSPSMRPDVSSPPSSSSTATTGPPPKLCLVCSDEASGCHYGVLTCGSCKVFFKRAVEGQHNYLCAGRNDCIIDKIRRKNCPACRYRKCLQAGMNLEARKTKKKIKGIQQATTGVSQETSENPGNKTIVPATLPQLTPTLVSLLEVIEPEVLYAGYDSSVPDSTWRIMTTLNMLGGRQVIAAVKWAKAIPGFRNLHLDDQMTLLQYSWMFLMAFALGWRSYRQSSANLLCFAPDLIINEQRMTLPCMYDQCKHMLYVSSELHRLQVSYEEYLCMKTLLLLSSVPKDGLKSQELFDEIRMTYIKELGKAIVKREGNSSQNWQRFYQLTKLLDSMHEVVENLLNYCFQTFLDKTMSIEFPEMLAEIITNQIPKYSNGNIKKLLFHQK
Sequence of Androgen receptor (Homo sapiens) (P10275 whole entry, looked up): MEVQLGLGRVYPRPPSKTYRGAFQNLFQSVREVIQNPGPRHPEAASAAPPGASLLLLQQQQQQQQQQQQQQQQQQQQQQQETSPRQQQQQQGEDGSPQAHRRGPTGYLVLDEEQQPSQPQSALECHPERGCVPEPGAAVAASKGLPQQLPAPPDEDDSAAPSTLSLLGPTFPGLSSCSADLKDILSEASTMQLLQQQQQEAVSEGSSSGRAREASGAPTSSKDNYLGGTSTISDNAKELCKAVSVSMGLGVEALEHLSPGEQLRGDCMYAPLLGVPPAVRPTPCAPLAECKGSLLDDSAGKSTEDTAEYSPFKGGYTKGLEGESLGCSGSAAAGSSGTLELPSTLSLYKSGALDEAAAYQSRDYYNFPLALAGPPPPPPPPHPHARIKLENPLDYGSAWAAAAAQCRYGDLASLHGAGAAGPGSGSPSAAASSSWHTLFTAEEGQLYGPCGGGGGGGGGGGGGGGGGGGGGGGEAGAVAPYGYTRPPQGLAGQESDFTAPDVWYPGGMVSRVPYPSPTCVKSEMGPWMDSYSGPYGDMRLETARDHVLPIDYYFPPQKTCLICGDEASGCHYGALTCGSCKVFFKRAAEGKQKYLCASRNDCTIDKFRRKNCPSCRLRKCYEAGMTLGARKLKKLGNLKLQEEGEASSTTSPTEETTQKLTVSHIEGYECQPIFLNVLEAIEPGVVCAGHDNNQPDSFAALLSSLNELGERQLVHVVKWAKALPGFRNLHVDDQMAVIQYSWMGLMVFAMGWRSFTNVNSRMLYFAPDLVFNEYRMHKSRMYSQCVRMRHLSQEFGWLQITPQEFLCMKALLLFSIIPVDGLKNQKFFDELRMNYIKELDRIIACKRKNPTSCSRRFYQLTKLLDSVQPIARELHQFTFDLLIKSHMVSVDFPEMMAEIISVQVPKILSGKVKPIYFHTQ

CCCCNS(=O)(=O)c1ccccc1
not listed: [17] | [18] | [19]
inactive: all other assays above

CCCc1c(OCCCCc2nn[nH]n2)ccc(C(C)=O)c1O
active: [10] 23.9 µM | [12] 29.8 µM | [14] 21.1 µM and 54.5 µM
29.8 µM (active) and inactive: [13]
not listed: [17] | [18] | [19]
inactive: all other assays above

c1ccc2c(c1)Oc1ccccc1S2
not listed: [17] | [18] | [19]
inactive: all other assays above

Cc1ncc[nH]1
not listed: [17] | [18] | [19]
inactive: all other assays above

O=CCc1ccccc1
inactive and 54.5 µM (active): [14]
not listed: [17] | [18] | [19]
inactive: all other assays above

Clc1nc(Cl)c(Cl)c(Cl)c1Cl
active: [10] 15.6 µM and 24.5 µM
not listed: [17] | [18] | [19]
inactive: all other assays above

Cc1ccc2c(n1)Oc1ccc(C(C)C(=O)OCC(=O)N(C)C)cc1C2 (stereo not given)
active: [12] 26.6 µM
inactive: all other assays above

Source: PubChem BioAssay (Tox21)
